HIF-2a inh – HIF-2a reporter inhibitors, primary screen, luminescence, 786-0 RCC cells; 786-0 RCC cells HIF-2a reporter, luciferase luminescence, overnight; inhibition, % at 18.8 µM; hit rate 0.72% among 360,000; AID 624352, 2012;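 active = inhibition of the luminescence signal of 40% or more relative to plate controls, in a single-dose primary screen at 18.75 µM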
KKLEB cytotox – cytotoxicity in KKLEB CF airway cells, primary screen, cytotoxicity control for CF NF-kB inhibitor project, cell-based, uHTS, fluorescence assay plates | KKLEB CF airway cells viability, ATPlite luminescence, overnight; stronger effect = lower value; cells stimulated with P. aeruginosa culture filtrate | hit rate 0.36% among 360,000 | activity change (cytotoxicity), % at 5 µM;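 active = corrected activity change at or below -50% at 5 µM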
Peg3 promoter – Peg3 promoter-driven luciferase inhibitors, primary screen, cell-based, HeLa, luciferase luminescence | HeLa PEG-Prom luciferase reporter, overnight | inhibition, % at 20 µM | hit rate 1.7% among 360,000 | AID 588405, 2011;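 active = inhibition of at least 50% at 20 µM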
TWEAK-Fn14 inh – inhibitors of TWEAK-Fn14 signaling, primary screen, luciferase reporter cells, uHTS | inhibition, % at 10 µM | TWEAK-stimulated Fn14 reporter cells, luciferase luminescence, 8 h | hit rate 2% among 360,000; in the data active = inhibition above about 50%
TROY signal inh – inhibitors of TROY-driven NF-kB signaling, primary screen, Q293 LMP1-TROYcd cells, NF-kB luciferase, uHTS | AID 1347056, 2019 | inhibition, % at 10 µM | Q293 LMP1-TROYcd NF-kB luciferase reporter, 4 h | hit rate 0.98% among 360,000;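 active = compounds whose plate-normalised and pattern-corrected inhibition of the luciferase reporter signal at the single screening dose is 50% or more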
CF NFkB block – inhibitors of PAF-induced NF-kB signaling, primary screen, cell-based, GFP fluorescence, uHTS; KKLEB NF-kB-GFP reporter, GFP fluorescence overnight; inhibition, % at 5 µM; hit rate 0.86% among 360,000;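 active = at least 50% inhibition at 5 µM, scaled per plate between neutral and stimulator controls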;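 also: PAF is a Pseudomonas aeruginosa culture filtrate used as stimulus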
A number is an active result; n = inactive; x = not tested or not shown. Sampled rows, rich in hits. Any-hit rate of the full collection: about 4%.

SMILES | HIF-2a inh | KKLEB cytotox | Peg3 promoter | TWEAK-Fn14 inh | TROY signal inh | CF NFkB block
O=C(CC1C[C@H](C(=O)N2CCOCC2)[C@@]2(CCC3CCCC3)c3[nH]c4ccccc4c3CCN2C1=O)NCc1cccc(C(F)(F)F)c1 (some centres not stated) | n | n | 90.2 | n | n | n
O=C(CN1CCN(Cc2ccccc2)CC1)N=Nc1c(O)[nH]c2ccccc12 | n | n | 52 | n | n | n
c1ccc(-c2ccc(-c3nc(-c4ccncc4)no3)cc2)cc1 | n | n | n | 64.8 | n | n
C[C@@]12C(=O)Nc3cc(F)ccc3C(=O)N1[C@H]1c3cc(Br)ccc3OC[C@@H]1[C@@H]2c1ccccc1 | n | n | 54 | n | n | n
Cc1cccc(C(=O)NC2CCN(CC(=O)Nc3ccccc3Cl)CC2)c1 | n | n | n | n | n | n
CCS(=O)(=O)c1nc(S(=O)(=O)c2ccc(Cl)cc2)c(NCCCN2CCOCC2)s1 | n | n | n | n | n | n
Cc1cccc(C(=O)Nc2ccc(C(=O)c3ccncc3)cc2)c1 | n | n | n | n | n | n
Cc1c(C(=O)NCc2ccc(Cl)c(Cl)c2)sc(=O)n1Cc1ccc(C(=O)N(C)C)cc1 | n | n | n | n | n | n
Cc1ccccc1NC(=O)N1CCCC(c2nc(-c3ccc(F)cc3)no2)C1 (configuration not stated) | n | n | n | n | n | n
COc1ccc(Cl)c2sc(N3CCN(C(C)=O)CC3)nc12 | n | n | n | n | n | n
Nc1[nH]n(-c2ccccc2)c(=O)c1N=Nc1ccc2c(c1)OCCO2 | n | n | n | 68 | 51 | n
COc1ccc(CCNC(=O)c2ccc(CS(=O)(=O)c3ccc(Cl)cc3)o2)cc1OC | n | n | n | n | n | n
O=C(Nc1ccc(OC(F)F)c(Cl)c1)C(c1ccccc1)c1ccccc1 | n | n | n | n | 56.6 | n
COCc1cc(C)nc(OCC(=O)N/N=C/c2ccco2)c1C#N | n | n | n | n | n | n
COc1cc(CNC(=O)Nc2nc(C(N)Cc3ccc(C(F)(F)F)cc3)cs2)cc(OC)c1OC (configuration not stated) | n | n | 97.8 | n | n | n
CCCCCNC(=O)Cn1c(=O)c2c(ncn2CC(C)C)n(Cc2ccccc2)c1=O | n | n | n | 50 | n | n
O=C(O)c1ccc(-c2sc(Nc3ccccc3)n[n+]2-c2ccc(F)cc2)cc1 | n | n | n | n | n | n
C/C(=N\NC(=O)c1c(Cl)c(C)nn1C)c1cccc(NC(=O)C2CCCC2)c1 | n | n | n | n | n | n
CC1CC(C)(C)Nc2ccc(N=O)cc21 (configuration not stated) | n | n | 84 | 80 | n | 71
CCCc1nc(NCCO)c(C#N)c2c1CCCC2 | n | n | n | n | n | n
O=C(NCCCc1ccccc1)c1cccc(NC(=O)C2CCC2)c1 | n | n | n | n | n | n
CN1CCN(C(=O)c2cccc(-c3cccc4nccn34)c2)CC1 | n | n | n | n | n | n
Cc1ccc(S(=O)(=O)Nc2ccc(NC(=O)Nc3cccc(C(F)(F)F)c3)cc2)cc1 | n | n | 95.7 | 85.9 | n | n
Cc1cc(Cl)ccc1OC(C)C(=O)Nc1ccc(C(=O)Nc2ccccc2C(=O)O)cc1 (configuration not stated) | n | n | n | n | 57 | n
CN(N)c1ccc2c(C(F)(F)F)cc(C(F)(F)F)nc2n1 | n | n | n | n | n | n
SMILES | HIF-2a inh | KKLEB cytotox | Peg3 promoter | TWEAK-Fn14 inh | TROY signal inh | CF NFkB block
O=C(NCCCc1ccccc1)c1cccc(NC(=O)C2CCCCC2)c1 | n | n | n | 54 | n | n
O=C(CSC1CC(=O)N(CC(c2ccccc2)c2ccccc2)C1=O)Nc1ccc(Cl)cc1 (configuration not stated) | n | n | n | n | 51 | n
Cc1nc(Cc2nnc(SCC(=O)Nc3c(C)cccc3C)o2)cs1 | n | n | n | n | n | n
COc1ccc(-c2cc(NC(C)=O)c3ncc(-c4cccc(C(C)=O)c4)n3c2)cc1OC | n | n | n | n | 62.1 | n
Cc1ccc(Cn2c(N)c(S(=O)(=O)c3cccs3)c3nc4ccccc4nc32)cc1 | n | n | n | n | 62.9 | n
COc1cc(C(=O)ON=C2C3CC4CC(C3)CC2C4)cc(OC)c1OC | n | n | 76 | n | n | n
CCN(CC)CCNC(=O)c1ccc(NC(=O)c2cn(-c3ccc(F)cc3)nc2-c2cccc(OC)c2)cc1 | n | n | 101.5 | n | n | n
O=C(O)c1ccc(/C=N/NC(=O)c2cc(-c3cccs3)nc3ccccc23)cc1 | n | n | 65 | n | n | n
COc1ccc(C(CCNCc2ccc(N(C)C)cc2)c2ccccc2)cc1 (configuration not stated) | n | n | 107 | n | n | n
Cc1ccccc1CCN1CCCC(CN(C)C(=O)c2ccc3ncccc3c2)C1 (configuration not stated) | n | n | n | n | n | n
COCCCNS(=O)(=O)c1ccc2[nH]c3c(c2c1)CCCCC3 | n | n | n | 84.0 | n | n
CCc1nnc(SCC(=O)NC2CCCCC2)nc1CC | n | n | 77 | n | n | n
CCCCn1c(N)c(S(=O)(=O)c2ccc(C)cc2)c2nc3ccccc3nc21 | n | n | n | 51.7 | 65.4 | n
CSCCC(NC(=O)c1ccco1)C(=O)NCC(C)(C)N1CCOCC1 (configuration not stated) | n | n | n | n | n | n
Cc1ccc(NC(=O)c2cnn(-c3ccccc3)c2C)cc1C | n | n | n | 84.9 | 62.6 | n
CCC(C)c1ccc2oc(-c3ccc(NC(=O)Cn4cnc5c(=O)n(C)c(=O)n(C)c54)cc3)nc2c1 (configuration not stated) | n | n | n | n | 63.6 | n
COC(=O)CSc1nc(N2CCCCC2)c2c(c1C#N)CCCC2 | n | n | n | 91 | n | n
O=C1C=C(NCc2ccccc2)c2ccccc2C1=O | n | n | n | 69.1 | n | n
Fc1ccc(-[n+]2nc(Nc3ccccc3)sc2-c2c(Cl)cccc2Cl)cc1 | n | n | 59 | n | n | n
Cc1cccc(NC(=O)Nc2ccc(Oc3c(F)c(F)c(F)c(F)c3F)cc2)c1 | n | n | n | n | n | n
Cc1ccc(NC(=O)COc2cccc(C)c2C)cc1S(=O)(=O)N1CCCCCC1 | n | n | n | n | n | n
CC1=C([N+](=O)[O-])C(c2cccc(Br)c2)C2=C(N1)c1ccccc1C2=O (configuration not stated) | n | -55.5 | n | n | n | n
COc1ccc(Nc2cc(C)nc3ccc(C)cc23)cc1 | n | n | n | n | n | n

Source: PubChem BioAssay (Sanford-Burnham Center for Chemical Genomics)
